A selection: hits, their analogues and other compounds. The true share with any hit is near 2.2%.
MITF TRPM1 inh = reduces MITF-dependent TRPM1 promoter luciferase signal; SK-MEL-5 TRPM1 promoter luciferase, 24 h; inhibition, % at 12.5 µM; 0.83% of 330,000 active; AID 488899;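 active = mean inhibition across replicates of 60% or more, whatever share of single replicates reaches that level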
Shn3 3UTR inh = reduces Shn3 3'UTR luciferase signal in osteoblasts; Clone20 osteoblast Shn3 3'UTR firefly luciferase, 24 h; inhibition, % at 12.5 µM; 0.52% of 360,000 active; AID 588674;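 active = mean inhibition of at least 75% with every replicate also reaching 75%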;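 note: 0% = median of neutral control wells and 100% = pilot-screen positive control compound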
PAX8 reporter = PAX8 transcriptional activity inhibition; RMG-I TPO-luciferase reporter, SteadyGlo, 24 h; inhibition, % at 12.6 µM; 1.2% of 360,000 active; AID 652154;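 active = mean replicate inhibition at least 60% with every replicate also reaching 60%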;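 note: luciferase light reporting Pax8 driven TPO promoter activity; plate controls were median of neutral control wells for no effect and mitoxantrone controls for full effect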
LGR2 inh = Drosophila LGR2 receptor signaling inhibition | 0.35% of 380,000 active | AID 720647 | inhibition, % at 9.99 µM | HEK293 LGR2, CRE-luciferase, bursicon-stimulated, 4 h;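 active = drop in luminescence signal, shown as inhibition above about 50% in the replicate tests, limit read from the data, passing the limit was not always enough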;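 note: agonist challenge used bursicon conditioned medium at about half maximal strength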
EWS-Fli block = inhibitors of EWS/Fli oncoprotein transcriptional activity; A673 NR0B1-luciferase reporter, viability-normalised; inhibition, % at 12.6 µM; 0.67% of 350,000 active;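 active = mean inhibition of at least 50% after viability correction, with every replicate also passing that limit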;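 note: firefly luciferase signal divided by Alamar Blue viability fluorescence both relative to DMSO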
EBV LMP1 NFkB = inhibitors of Epstein-Barr LMP1-induced NF-kappaB reporter; LMP1-induced NF-kappaB luciferase reporter cells, luminescence; inhibition, % at 12.5 µM; 0.69% of 350,000 active; AID 504558; in the data active = inhibition above about 41%;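 note: 0% = neutral control wells and 100% = reference inhibitor control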
* marks the source's active call; other numbers are inactive results; u = inconclusive; x = no result shown; ! = not active in a repeat.

SMILES | MITF TRPM1 inh | Shn3 3UTR inh | PAX8 reporter | LGR2 inh | EWS-Fli block | EBV LMP1 NFkB
COc1ccc2c3c(n(C)c2c1)[C@H](CO)N(C(=O)C1CCC1)CC31CCN(Cc2cccc(F)c2)CC1 | x | x | 60* | 4 | 33 | x
O=C(C=Cc1ccco1)c1ccc2ccccc2c1 | -56 | 95* | -137 | -8 | 1 | -12
O=C(Nc1nc(-c2cc(Cl)sc2Cl)cs1)c1cccs1 | -51 | -30 | x | x | x | -66
O=C(O)c1ccc(N/N=C/c2ccc(C(F)(F)F)cc2)cc1 | 68* | 21 | 59 | 93* | u | 44*
COCC(=O)Nc1ccc2c(c1)[C@H]1C[C@H](CC(=O)N3CCc4ccccc4C3)O[C@H](CO)[C@H]1O2 | x | x | x | 6 | 0 | x
O=C(CSc1c2c(nc3ccc(Cl)cc13)CCCC2)N1CCN(C(=O)c2ccco2)CC1 | 59 | 93* | 32 | 17 | 21 | 3
CC1=NNC(=O)/C1=C\c1cn(-c2ccccc2)nc1-c1ccc(F)cc1 | 92* | 85 | x | x | x | 2
CC(=O)Nc1ccc(C(=O)Nc2cc(C(F)(F)F)ccc2-n2cnc3ccccc32)cc1 | 9 | -33 | 5 | -5 | x | -3
COc1cccc(N2CCN(C(=O)c3cn(Cc4ccccc4)nc3-c3cccnc3)CC2)c1 | 24 | 16 | 52 | 26 | 57* | 8
O=C1c2ccccc2C(=O)N1CCN1CCOCC1 | 12 | 1 | 10 | -7 | 0 | -5
COCC#Cc1cnc2c(c1)C(=O)N([C@@H](C)CO)C[C@@H](C)[C@H](CN(C)C(C)=O)O2 | x | x | x | 27 | -6 | x
c1ccc(CNCCCNCCCCNCCCNCc2ccccc2)cc1 | -3 | -23 | 86* | -13 | 5 | 9
CCCCCCCCCn1ccc(=N)cc1 | 65* | 59 | u | 32 | 40 | 29
O=C(C[C@H]1CC[C@@H]2[C@H](COC[C@@H](O)CN2C(=O)Nc2cc(Cl)cc(Cl)c2)O1)NCC1CCCCC1 | x | x | -16 | 11 | 4 | x
O=C(O)C[C@@H]1C=C[C@@H](NC(=O)c2ccccc2F)[C@@H](CO)O1 | x | x | -3 | -9 | 4 | x
COC(=O)c1ccccc1NC1=C/C(=N\S(=O)(=O)c2cccs2)c2ccccc2C1=O | 78* | 94*! | 30 | 91* | -15 | 86*!
CCCNC(=O)C[C@@H]1CC[C@H]2[C@H](COc3ccc(NC(=O)c4ccc(C(F)(F)F)cc4)cc3C(=O)N2C)O1 | x | x | 4 | 3 | -1 | x
C[C@@H]1CN([C@H](C)CO)C(=O)c2cc(NC(=O)Nc3ccc(C(F)(F)F)cc3)ccc2O[C@@H](C)CCCCO[C@H]1CN(C)S(=O)(=O)c1cccs1 | x | x | 71* | 12 | 4 | x
C/C=C/c1cnc2c(c1)C(=O)N([C@@H](C)CO)C[C@@H](C)[C@H](CN(C)C(=O)C1CCOCC1)O2 | x | x | 10 | 4 | 4 | x
COc1ccc(S(=O)(=O)Nc2ccc3c(c2)C(=O)N([C@@H](C)CO)C[C@@H](C)[C@H](CN(C)C(=O)c2ccccc2)OCCCC[C@H](C)O3)cc1 | x | x | -6 | 5 | -8 | x
O=C(Nc1cccc(F)c1)N1C[C@H]2[C@@H](c3ccccc31)[C@@H](CO)N2C(=O)Cc1ccccn1 | x | x | -2 | 1 | -15 | x
CCCCC[C@H](O)/C=C/C1C(=O)C=C[C@H]1C/C=C\CCCC(=O)OC (some centres not stated) | 64* | -2 | 20 | -14 | -4 | -1
C[C@@H]1CN([C@@H](C)CO)C(=O)c2c(c3ccccc3n2C)-c2ccccc2CO[C@@H]1CN(C)Cc1cccc2c1OCCCO2 | x | x | 16 | 8 | 6 | x
N=c1c2c(-c3ccccc3)c(-c3ccccc3)n(Cc3ccccc3)c2ncn1CCCn1ccnc1 | 94* | 34 | x | x | x | -54
CN1CCN(c2ccc(NC(=S)NC(=O)c3cccc4c(Br)cccc34)cc2)CC1 | -8 | 10 | -14 | -9 | -10 | 0
SMILES | MITF TRPM1 inh | Shn3 3UTR inh | PAX8 reporter | LGR2 inh | EWS-Fli block | EBV LMP1 NFkB
Cc1ccc(S(=O)(=O)N2CC[C@@H]3[C@@H](CO)Nc4ccc(-c5ccc(C#N)cc5)cc4[C@@H]32)cc1 | x | x | 13 | 24 | 10 | x
C[C@@H]1CN([C@H](C)CO)C(=O)c2cc(NC(=O)Nc3ccc(F)cc3)ccc2O[C@@H]1CN(C)S(=O)(=O)c1ccc(Cl)cc1 | x | x | 4 | 6 | 0 | x
COc1ccc(C#Cc2ccc([C@@H]3[C@H](CO)N4CCCCN(C(=O)Nc5cccc(F)c5)C[C@@H]34)cc2)cc1 | x | x | 76* | 11 | 33 | x
C[C@@H]1CN([C@@H](C)CO)C(=O)c2cc(NS(C)(=O)=O)ccc2O[C@@H](C)CCCCO[C@@H]1CN(C)C(=O)CCC(F)(F)F | x | x | 5 | 17 | -1 | x
CCOCCOC(=O)C1=C(C)NC2=C(C(=O)CC(c3cccs3)C2)C1c1ccsc1 (configuration not stated) | 14 | -34 | x | 2 | x | -1
CCCCOC(=O)/C=C/c1ccc(OC(=O)OC)c(OC(=O)OC)c1 | -19 | 96* | -77 | -32 | x | -15
C[C@H]1CN([C@@H](C)CO)C(=O)Cc2cc(NS(=O)(=O)c3cccs3)ccc2O[C@@H]1CN(C)C(=O)Nc1ccccc1 | x | x | -26 | -18 | -12 | x
C[C@H](CO)N1C[C@H](C)[C@@H](CN(C)Cc2ccc(Cl)c(Cl)c2)OCCCC[C@H](C)Oc2ccc(NS(=O)(=O)c3ccccc3)cc2C1=O | x | x | 84* | 30 | 14 | x
C[C@@H]1CCCCO[C@H](CN(C)C(=O)Nc2ccccc2)[C@H](C)CN([C@H](C)CO)C(=O)c2cc(NC(=O)C3CCCCC3)ccc2O1 | x | x | -10 | 17 | 13 | x
O=c1c2ccccc2nc(/C=C/c2cccc([N+](=O)[O-])c2)n1CCO | -4 | 4 | 12 | 12 | 15 | 0
C[C@@H]1CN([C@@H](C)CO)S(=O)(=O)c2ccc(-c3cccc(F)c3)cc2O[C@H]1CN(C)C(=O)C1CC1 | x | x | -16 | 1 | 5 | x
CCOCCOC(=O)c1[nH]c2c(c1C)C(=O)CC(c1cccs1)C2 (configuration not stated) | 32 | -8 | 60 | -20 | 53* | -1
CN1CCN(c2ccc(NC(=S)NC(=O)c3cccc4ccccc34)cc2)CC1 | 64* | 6 | -14 | 9 | 65* | -11
c1ccc(-c2nnc(-c3ccccc3)c(-c3c[nH]c4ccccc34)n2)cc1 | -17 | 2 | x | x | x | -6
COC(=O)c1ccc2c(c1)C(C)(C)C(/C=C/c1ccccc1O)=[N+]2C | 105* | 97* | x | 56* | x | -22
Cc1ccc(S(=O)(=O)N(C)C[C@H]2Oc3c(NC(=O)c4ccc(-c5nccs5)cc4)cccc3C(=O)N([C@H](C)CO)C[C@@H]2C)cc1 | x | x | -15 | 13 | 5 | x

Screens: PubChem BioAssay, Broad Institute
